According to PubChem BioAssay (EPA / NIEHS):
Records with an inconclusive call do not appear. Calls of active or inactive are those of the source. How the source made its calls, unless noted: active means hit-call score of the fitted dose curve at least 0.9, where 1 is the maximum; inconclusive means response in the unintended direction; inactive means score below 0.9.

Tests used:
[1] = Tanguay_ZF_120hpf_PE_legacy: (Legacy) Oregon State University Tanguay Lab 120 Hour Post-fertilization zebrafish Assay for Pericardial Edema (AID 2283640);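 on AC50: potency for increased incidence of pericardial edema versus DMSO baseline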
Outline: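 Scoring was binary, by brightfield microscopy at 120 hpf, and skipped where mortality occurred. Wild-type embryos were kept under sealed, foil-covered static exposure at 28C in 0.64% (vol/vol) DMSO.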

[2] = Tanguay_ZF_120hpf_BRAI_legacy: (Legacy) Oregon State University Tanguay Lab 120 Hour Post-fertilization zebrafish Assay for Brain Malformation (AID 2283641)
Outline: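 Binary brightfield scoring of brain malformation at 120 hpf in Tropical 5D larvae held under static exposure at 28C (0.64% v/v DMSO), non-mortality endpoints skipped if dead. Positive control: 5uM trimethyltin chloride; fit versus DMSO.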

[3] = Tanguay_ZF_120hpf_SOMI_legacy: (Legacy) Oregon State University Tanguay Lab 120 Hour Post-fertilization zebrafish Assay for Somite Malformation (AID 2283647)
Outline: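 Binary somite-defect scoring at 120 hpf, omitted for embryos that died, in wild-type (Tropical 5D) zebrafish with chorion removed by pronase at 4 hpf; static exposure began 6 hpf, single embryos per well, 28C, 0.64% DMSO; fitted positive versus DMSO.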

[4] = Tanguay_ZF_120hpf_PFIN_legacy: (Legacy) Oregon State University Tanguay Lab 120 Hour Post-fertilization zebrafish Assay for Pectoral Fin Malformation (AID 2283648);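 further: each larva judged yes or no for fin defect by brightfield with dead larvae skipped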
Outline: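 Binary pectoral fin malformation call at 120 hpf by brightfield microscopy; 5D wild-type zebrafish, chorion removed at 4 hpf, one embryo per well from 6 hpf, static exposure at 28C; DMSO (0.64% final) as baseline.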

[5] = Tanguay_ZF_120hpf_CFIN_legacy: (Legacy) Oregon State University Tanguay Lab 120 Hour Post-fertilization zebrafish Assay for Caudal Fin Malformation (AID 2283649)
Outline: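 Binary brightfield scoring of caudal fin defects at 120 hpf after static, light-shielded exposure at 28C from 6 hpf. Tropical 5D embryos, chorion removed with pronase at 4 hpf, final DMSO 0.64%.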

[6] = Tanguay_ZF_120hpf_PIG_legacy: (Legacy) Oregon State University Tanguay Lab 120 Hour Post-fertilization zebrafish Assay for Pigmentation Malformation (AID 2283650)
Outline: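 Brightfield scoring of pigmentation malformation at 120 hpf, recorded as binary present/absent per larva. Exposure: dechorionated 5D wild-type embryos, one per well, static from 6 hpf at 28C, final DMSO 0.64% (vol/vol). Dead embryos not scored.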

[7] = Tanguay_ZF_120hpf_CIRC_legacy: (Legacy) Oregon State University Tanguay Lab 120 Hour Post-fertilization zebrafish Assay for Circulatory Malformation (AID 2283651)
Outline: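 Embryos are dechorionated at 4 hpf, plated one per well at 6 hpf, then held under static exposure at 28C until 120 hpf. Malformations are recorded as binary calls; mortality excludes other endpoints.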

[8] = Tanguay_ZF_120hpf_SWIM_legacy: (Legacy) Oregon State University Tanguay Lab 120 Hour Post-fertilization zebrafish Assay for Swim Bladder Malformation (AID 2283654);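 further: swim bladder malformation in each larva scored yes or no under brightfield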
Outline: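 Tropical 5D embryos dechorionated at 4 hpf; 1 embryo/well from 6 hpf; static, sealed, dark exposure at 28C until 120 hpf; final DMSO 0.64%; 5uM trimethyltin chloride positive control; swim bladder defect recorded yes/no; dead embryos not scored.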

[9] = Tanguay_ZF_120hpf_TRUN_legacy: (Legacy) Oregon State University Tanguay Lab 120 Hour Post-fertilization zebrafish Assay for Truncated Body (AID 2283655)
Outline: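 Binary presence/absence of truncated body is recorded at 120 hpf by brightfield, with non-mortality endpoints skipped after death. Exposure is static from 6 hpf in sealed dark plates at 28C, using dechorionated wild-type zebrafish, 0.64% DMSO.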

[10] = system: Thyroperoxidase (TPO), gene 54314; assay: CCTE_Simmons_AUR_rTPO: CCTE's Amplex UltraRed Assay for Thyroperoxidase (TPO) Inhibition, Simmons Lab (AID 2283662);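 further: potency for loss of signal meaning inhibition of peroxidase activity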
Outline: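 Rat thyroid microsomal TPO + 25 uM AUR in 200 mM K phosphate; cpd 5 nM–87.5 uM [final], 8 conc, 0.5% DMSO; 300 uM H2O2 starts rxn; 37C dark 30 min; endpoint FI 544/590 nm; n=3.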

[11] = CCTE_Simmons_CellTiterGLO_HEK293T: Viability Assessment in CCTE's Assays for Thyroperoxidase (TPO) Inhibition, Simmons Lab (AID 2283665);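 on AC50: cells exposed to compound for 24 h before readout; actives reduce ATP signal below DMSO vehicle meaning cytotoxicity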
Outline: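 Cells were seeded overnight, then exposed to an eight-point series up to 87.5 uM final for 24 hours. CellTiter-Glo reagent was added and luminescence read after 20 min, giving ATP-based viability versus DMSO.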

[12] = Tanguay_ZF_120hpf_TR_legacy: (Legacy) Oregon State University Tanguay Lab 120 Hour Post-fertilization zebrafish Assay for Touch Response (AID 2283667)
Outline: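 Binary touch-response call at 120 hpf, analysed as gain of signal versus DMSO baseline. Wild-type 5D larvae, static exposure at 28C, 0.64% DMSO final; 5uM trimethyltin chloride as positive control.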

[13] = Tanguay_ZF_120hpf_NC_legacy: (Legacy) Oregon State University Tanguay Lab 120 Hour Post-fertilization zebrafish Assay for Notochord and Tail Malformation (AID 2283656)
Outline: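 Binary scoring of notochord distortion by brightfield microscopy; embryos dying were not scored. Wild-type Tropical 5D embryos, chorion removed, exposed singly and statically from 6 to 120 hpf, 28C, sealed, 0.64% DMSO.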

[14] = STM_H9_OrnithineISnorm_perc: Stemina devTOX quickPredict H9 human embryonic stem cell (hESC)-based Assay for Ornithine (ORN) Metabolite Biomarker, Normalized (AID 2283712; active means hit-call score of the fitted dose curve at least 0.9, where 1 is the maximum; inactive means score below 0.9;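 further: ornithine released into spent medium during last day measured by mass spectrometry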)
Outline: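 Ornithine secreted by H9 hESCs after 72h compound treatment (daily media/compound renewal) was quantified in final-day media by UPLC-HRMS. Values are isotope-standard-normalized, expressed relative to 0.1% DMSO, fitted in positive direction.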

[15] = CCTE_Padilla_ZF_144hpf_TERATOSCORE: (Legacy) CCTE's 144 Hour Post-fertilization zebrafish Assay Teratoscore, Padilla Lab (AID 2283679; active means hit-call score of the fitted dose curve at least 0.9, where 1 is the maximum; inactive means score below 0.9;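 on AC50: zebrafish embryos with chorions exposed by immersion from 6-8 hpf to 5 dpf with daily renewal; teratogenicity score from eye scoring of death hatching and malformations at 144 hpf; higher score means more developmental defects relative to DMSO baseline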)
Outline: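 Larvae scored by eye at 144 hpf for death, hatching and malformations after a day in clean Hanks'. Before that, daily-renewed exposure at 80 uM (0.4% DMSO, 26C) from roughly 6-8 hpf through 5 dpf, 4 embryos per chemical.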

[16] = read-out: solute carrier (SLC22A6), SLC22A6 (gene 9356); assay: LTEA_HepaRG_SLC22A6: Life Technologies and Expression Analysis (LTEA) Assay for solute carrier (SLC22A6) using HepaRG (AID 2283653; active means hit-call score of the fitted dose curve at least 0.9, where 1 is the maximum; inactive means score below 0.9); details: mRNA level, 48 h; actives raise or lower the signal
Outline: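 SLC22A6 transcript was measured by TaqMan qRT-PCR, normalized to three housekeeping genes, after 48 h duplicate exposure of HepaRG cells (100 uM top, half-log steps, 0.5% DMSO); bidirectional fit against vehicle.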

[17] = read-out: solute carrier (SLC10A1), SLC10A1 (gene 6554); assay: LTEA_HepaRG_SLC10A1: Life Technologies and Expression Analysis (LTEA) Assay for solute carrier (SLC10A1) using HepaRG (AID 2283657; active means hit-call score of the fitted dose curve at least 0.9, where 1 is the maximum; inactive means score below 0.9); details: mRNA level, 48 h; actives raise or lower the signal
Outline: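 HepaRG, 48 h exposure, 8-pt half-log curve from 100 uM in 0.5% DMSO, duplicates. Read-out: TaqMan qRT-PCR of SLC10A1 mRNA, normalized to three housekeeping genes. Gain/loss fit vs DMSO baseline.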

[18] = read-out: matrix metalloproteinase-1 (MMP1), MMP1 (gene 4312); assay: LTEA_HepaRG_MMP1: Life Technologies and Expression Analysis (LTEA) Assay for matrix metalloproteinase-1 (MMP1) using HepaRG (AID 2283658; active means hit-call score of the fitted dose curve at least 0.9, where 1 is the maximum; inactive means score below 0.9); details: mRNA level, 48 h; actives raise or lower the signal
Outline: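 qRT-PCR (TaqMan, Fluidigm arrays) of MMP1 transcript, normalized against three housekeeping genes and fitted in both directions relative to 0.5% DMSO vehicle. Human HepaRG cultures received duplicate 48 h exposures across 8 points, highest 100 uM with half-log steps.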

[19] = read-out: Cytochrome P450 (CYP24A1_1), CYP24A1 (gene 1591); assay: LTEA_HepaRG_CYP24A1_1: Life Technologies and Expression Analysis (LTEA) Assay for Cytochrome P450 (CYP24A1_1) using HepaRG (AID 2283671; active means hit-call score of the fitted dose curve at least 0.9, where 1 is the maximum; inactive means score below 0.9); details: mRNA level, 48 h; actives raise or lower the signal
Outline: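 Readout is CYP24A1 transcript level by qRT-PCR, normalized to three housekeeping genes, with gain or loss of signal fitted against 0.5% DMSO. Human HepaRG cells received compound for 48 h at up to 100 uM.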

Measured: AC50

CCNc1cccc(C)c1
active: [10] 12.1 µM
not listed: [13] | [14] | [15] | [16] | [17] | [18] | [19]
inactive: all other assays above

CCCCC(CC)COC(=O)CC(C(=O)OCC(CC)CCCC)S(=O)(=O)O (centres undefined)
active: [10] 43.8 µM | [11] 15.8 µM
not listed: [9] | [12] | [15] | [16] | [17] | [18] | [19]
inactive: all other assays above

FC(F)(F)C(F)(F)C(F)(F)C(F)(F)C(F)(F)C(F)(F)CCI
active: [15] 31.3 µM
inactive: [1] | [2] | [3] | [4] | [5] | [7] | [8] | [9]

Clc1cc(Cl)c(Cl)cc1Cl
inactive: [1] | [2] | [3] | [5] | [6] | [7] | [8]

O=C(O)Cc1ccccc1Nc1c(Cl)cccc1Cl
active: [15] 4.79 µM
inactive: [1] | [2] | [3] | [4] | [5] | [6] | [7] | [8] | [12] | [14]

Nc1nc(N)c2nc(CNc3ccc(C(=O)N[C@@H](CCC(=O)O)C(=O)O)cc3)cnc2n1
active: [10] 11.7 µM | [11] 0.189 µM
inactive: [1] | [2] | [3] | [4] | [6] | [7] | [9] | [12]

CCCCc1ccc2c(n1)[C@@H](c1ccc(OC)cc1C[C@H](C)C(=O)O)[C@H](C(=O)O)[C@H]2c1ccc2c(c1)OCO2
inactive: [1] | [2] | [3] | [4] | [5] | [6] | [7] | [8] | [14]

CC(=O)OCCOCCOCCOC(C)=O
inactive: [1] | [2] | [3] | [4] | [5] | [7] | [8] | [12]

COc1cc(S(=O)(=O)O)c(C)cc1N=Nc1c(O)ccc2cc(S(=O)(=O)O)ccc12
active: [10] 23.3 µM | [11] 13.4 µM
inactive: [1] | [2] | [3] | [5] | [6] | [8] | [13]

OC[C@@H](O)[C@@H](O)[C@H](O)[C@H](O)CO
inactive: [1] | [2] | [3] | [4] | [5] | [6] | [8] | [13] | [14]

CC(=O)Oc1ccccc1C(=O)O
inactive: [1] | [2] | [4] | [5] | [6] | [7] | [9]

Cc1ccc(C)c(C)c1
not listed: [4] | [9] | [10] | [11] | [12] | [14] | [15]
inactive: all other assays above

CCc1c(C(=O)NN2CCCCC2)nn(-c2ccc(Cl)cc2Cl)c1-c1ccc(Br)cc1
inactive: [1] | [2] | [3] | [5] | [6] | [7] | [8] | [13]
active: [15] 0.533 µM

CC(=O)C(C)=CC1C(C)=CCCC1(C)C (centres undefined)
inactive: [1] | [2] | [3] | [4] | [5] | [6] | [7] | [9] | [15]

COc1ccc(S(=O)(=O)N2C(=O)[C@@](c3ccccc3OC)(N3C[C@H](O)C[C@H]3C(=O)N(C)C)c3cc(Cl)ccc32)c(OC)c1
active: [14] 5.99 µM
inactive: [1] | [2] | [3] | [4] | [5] | [6] | [7] | [13] | [12]

CC(C)(C)c1cc(O)c(C(C)(C)C)cc1O
active: [1] 34.3 µM | [10] 3.58 µM | [11] 27.5 µM | [12] 34.6 µM | [15] 1.19 µM
inactive: [2] | [3] | [5] | [6] | [7] | [8]
